Among the data in ChEMBL document CHEMBL2218924, “A broad activity screen in support of a chemogenomic map for kinase signalling research and drug discovery” (Biochem J, 2013) are residual activity values, retold here.

In test [1] the target is T1, Serine/threonine-protein kinase TBK1 (Homo sapiens) (UniProt Q9UHD2).
T1 sequence (whole entry): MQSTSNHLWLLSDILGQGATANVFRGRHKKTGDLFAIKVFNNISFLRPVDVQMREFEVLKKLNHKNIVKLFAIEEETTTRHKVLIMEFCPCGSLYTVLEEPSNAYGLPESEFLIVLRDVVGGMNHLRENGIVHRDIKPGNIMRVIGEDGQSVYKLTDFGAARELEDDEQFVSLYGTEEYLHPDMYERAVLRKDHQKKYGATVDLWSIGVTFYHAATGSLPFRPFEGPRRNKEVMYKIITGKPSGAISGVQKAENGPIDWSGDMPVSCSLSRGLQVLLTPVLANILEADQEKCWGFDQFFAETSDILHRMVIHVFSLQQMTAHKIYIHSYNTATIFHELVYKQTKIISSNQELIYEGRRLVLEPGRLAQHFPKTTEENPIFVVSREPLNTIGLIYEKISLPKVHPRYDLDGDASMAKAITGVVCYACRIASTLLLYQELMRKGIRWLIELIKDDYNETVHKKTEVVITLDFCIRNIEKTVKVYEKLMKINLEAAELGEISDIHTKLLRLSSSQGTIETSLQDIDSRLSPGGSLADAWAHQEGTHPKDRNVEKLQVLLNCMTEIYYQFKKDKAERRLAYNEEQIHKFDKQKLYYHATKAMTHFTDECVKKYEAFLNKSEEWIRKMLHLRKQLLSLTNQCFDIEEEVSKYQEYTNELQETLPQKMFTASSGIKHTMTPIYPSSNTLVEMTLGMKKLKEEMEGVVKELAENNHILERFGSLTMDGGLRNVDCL
The settings on record: at 10 µM.

The target of test [2] is T2, TGF-beta receptor type-1 (Homo sapiens) (UniProt P36897).
T2 sequence (whole entry): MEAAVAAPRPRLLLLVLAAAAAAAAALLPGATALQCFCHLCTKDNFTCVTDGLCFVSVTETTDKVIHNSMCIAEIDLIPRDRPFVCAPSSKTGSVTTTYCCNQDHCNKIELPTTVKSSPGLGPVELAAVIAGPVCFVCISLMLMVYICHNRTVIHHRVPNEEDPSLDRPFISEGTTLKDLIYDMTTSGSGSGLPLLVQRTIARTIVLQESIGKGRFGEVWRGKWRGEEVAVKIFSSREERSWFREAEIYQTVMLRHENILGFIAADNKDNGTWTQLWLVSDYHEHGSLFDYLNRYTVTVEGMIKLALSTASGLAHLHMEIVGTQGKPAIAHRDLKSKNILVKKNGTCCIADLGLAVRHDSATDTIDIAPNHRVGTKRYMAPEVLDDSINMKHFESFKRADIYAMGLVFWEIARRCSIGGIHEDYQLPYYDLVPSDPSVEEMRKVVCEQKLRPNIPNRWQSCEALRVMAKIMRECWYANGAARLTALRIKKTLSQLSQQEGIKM
The settings on record: at 1 µM.

Test [3] addresses T2, TGF-beta receptor type-1 (Homo sapiens). The settings on record: at 10 µM.
For test [4], the target named is Insulin-like growth factor 1 receptor (Homo sapiens) (UniProt P08069). The settings on record: at 1 µM.
Test [5] shares this target. Particulars: at 10 µM.
The target of test [6] is T3, Inhibitor of nuclear factor kappa-B kinase subunit alpha (Homo sapiens) (UniProt O15111).
T3 sequence (whole entry): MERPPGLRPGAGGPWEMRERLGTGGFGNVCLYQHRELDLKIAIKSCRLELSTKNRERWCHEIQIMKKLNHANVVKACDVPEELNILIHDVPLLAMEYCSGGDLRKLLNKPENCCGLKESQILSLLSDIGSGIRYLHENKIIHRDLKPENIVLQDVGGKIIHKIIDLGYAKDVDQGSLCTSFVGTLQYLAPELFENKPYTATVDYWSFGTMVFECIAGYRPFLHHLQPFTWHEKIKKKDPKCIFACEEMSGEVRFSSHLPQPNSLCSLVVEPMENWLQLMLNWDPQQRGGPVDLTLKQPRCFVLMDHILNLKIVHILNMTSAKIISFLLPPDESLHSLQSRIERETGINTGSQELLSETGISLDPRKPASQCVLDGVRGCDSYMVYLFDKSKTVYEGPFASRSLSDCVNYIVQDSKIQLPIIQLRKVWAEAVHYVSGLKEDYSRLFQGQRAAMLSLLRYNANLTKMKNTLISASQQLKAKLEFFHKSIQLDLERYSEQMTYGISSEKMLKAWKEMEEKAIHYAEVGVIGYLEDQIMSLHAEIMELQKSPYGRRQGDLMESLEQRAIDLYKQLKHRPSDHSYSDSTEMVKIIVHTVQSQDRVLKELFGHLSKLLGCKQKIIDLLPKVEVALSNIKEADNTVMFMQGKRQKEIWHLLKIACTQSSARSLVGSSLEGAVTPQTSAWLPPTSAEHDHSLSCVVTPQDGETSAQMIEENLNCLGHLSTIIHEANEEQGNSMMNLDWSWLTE
Particulars: at 1 µM.

Test [7] deals with T3, Inhibitor of nuclear factor kappa-B kinase subunit alpha (Homo sapiens). The settings on record: at 10 µM.
Test [8] addresses T4, Inhibitor of nuclear factor kappa-B kinase subunit beta (Homo sapiens) (UniProt O14920).
T4 sequence (whole entry): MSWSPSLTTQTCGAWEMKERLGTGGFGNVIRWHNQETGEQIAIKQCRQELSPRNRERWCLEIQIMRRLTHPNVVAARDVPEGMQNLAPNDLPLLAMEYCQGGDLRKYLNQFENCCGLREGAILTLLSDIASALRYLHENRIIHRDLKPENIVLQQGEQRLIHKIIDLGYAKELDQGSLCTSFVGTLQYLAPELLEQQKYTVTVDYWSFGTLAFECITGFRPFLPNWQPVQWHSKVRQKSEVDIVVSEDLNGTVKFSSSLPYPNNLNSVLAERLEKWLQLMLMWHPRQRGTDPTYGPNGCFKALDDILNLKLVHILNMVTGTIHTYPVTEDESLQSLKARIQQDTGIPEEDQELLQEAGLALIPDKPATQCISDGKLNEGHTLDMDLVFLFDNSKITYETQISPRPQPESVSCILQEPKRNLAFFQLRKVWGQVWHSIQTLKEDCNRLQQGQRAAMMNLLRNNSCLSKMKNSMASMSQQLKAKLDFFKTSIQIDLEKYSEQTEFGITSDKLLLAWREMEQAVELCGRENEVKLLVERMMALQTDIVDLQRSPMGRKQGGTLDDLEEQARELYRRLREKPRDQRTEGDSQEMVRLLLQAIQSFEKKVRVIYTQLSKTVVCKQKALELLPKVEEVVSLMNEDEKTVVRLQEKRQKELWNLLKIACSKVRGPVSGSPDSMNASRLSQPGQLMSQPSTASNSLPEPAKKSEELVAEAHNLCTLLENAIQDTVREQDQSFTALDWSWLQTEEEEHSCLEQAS
The settings on record: at 1 µM.

Test [9] concerns the target T4, Inhibitor of nuclear factor kappa-B kinase subunit beta (Homo sapiens). The settings on record: at 10 µM.

Insulin-like growth factor 1 receptor (Homo sapiens), sequence (P08069 31-736 limits assumed): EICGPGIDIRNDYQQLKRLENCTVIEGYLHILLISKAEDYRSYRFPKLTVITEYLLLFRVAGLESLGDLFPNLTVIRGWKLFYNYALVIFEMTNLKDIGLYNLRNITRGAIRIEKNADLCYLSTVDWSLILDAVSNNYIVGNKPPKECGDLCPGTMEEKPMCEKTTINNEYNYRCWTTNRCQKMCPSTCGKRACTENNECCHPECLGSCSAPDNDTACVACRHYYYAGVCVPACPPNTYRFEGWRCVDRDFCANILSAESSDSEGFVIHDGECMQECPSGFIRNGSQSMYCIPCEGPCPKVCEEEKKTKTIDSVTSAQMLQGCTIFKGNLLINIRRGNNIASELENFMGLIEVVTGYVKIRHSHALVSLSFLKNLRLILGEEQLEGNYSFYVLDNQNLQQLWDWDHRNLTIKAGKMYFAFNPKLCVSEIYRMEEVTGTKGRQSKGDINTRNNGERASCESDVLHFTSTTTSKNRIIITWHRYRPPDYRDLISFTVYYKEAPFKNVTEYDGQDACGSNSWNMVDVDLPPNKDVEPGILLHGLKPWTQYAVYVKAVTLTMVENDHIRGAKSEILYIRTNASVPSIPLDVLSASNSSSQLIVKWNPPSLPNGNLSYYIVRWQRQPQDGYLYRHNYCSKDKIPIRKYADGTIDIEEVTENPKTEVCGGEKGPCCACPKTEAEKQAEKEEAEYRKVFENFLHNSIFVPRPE
Insulin-like growth factor 1 receptor (Homo sapiens), sequence (P08069 741-1367 limits assumed): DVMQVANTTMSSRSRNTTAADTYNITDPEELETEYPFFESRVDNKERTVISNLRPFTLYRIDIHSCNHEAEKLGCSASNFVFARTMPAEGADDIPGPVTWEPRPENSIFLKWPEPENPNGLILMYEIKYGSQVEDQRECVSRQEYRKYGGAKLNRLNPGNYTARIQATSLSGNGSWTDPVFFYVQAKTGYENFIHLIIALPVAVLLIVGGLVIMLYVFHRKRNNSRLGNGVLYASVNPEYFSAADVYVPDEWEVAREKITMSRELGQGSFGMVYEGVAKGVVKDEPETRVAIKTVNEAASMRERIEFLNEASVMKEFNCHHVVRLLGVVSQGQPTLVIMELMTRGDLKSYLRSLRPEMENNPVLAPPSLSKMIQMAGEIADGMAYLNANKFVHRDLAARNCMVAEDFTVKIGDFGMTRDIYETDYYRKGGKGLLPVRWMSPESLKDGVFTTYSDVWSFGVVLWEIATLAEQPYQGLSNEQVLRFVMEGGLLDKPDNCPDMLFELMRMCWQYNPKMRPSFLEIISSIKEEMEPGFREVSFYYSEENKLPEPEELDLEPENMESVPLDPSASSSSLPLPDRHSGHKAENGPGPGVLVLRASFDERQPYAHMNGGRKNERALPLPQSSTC

On to `CCCCc1c(-c2ccc(OC)cc2)[nH]c2nccnc12`, for which the residual activity in test [1] came to 59%; in [2] it was 84%; in [3], 73%; in test [4], 61%; in test [5] it was 51%; in test [6] it was 87%. In addition, the residual activity in test [7] was 87%; in [8], 109%; in [9], 101%.
